# In PubChem BioAssay (Tox21):
# Calls of active or inactive are those of the source. Calls follow the shape of the dose curve; as a rule, active = well fitted curve in the direction sought with a large enough effect in the repeat runs; inconclusive = weak or mixed curves; inactive = flat fitted curve, though single readings scatter.
# Assay: qHTS assay to test for compound auto fluorescence at 590 nm (red) in HepG2 cells (AID 720674)
# Conditions: HepG2 autofluorescence, red 540/590 nm, 1 h; series mostly up to 91.3 µM; fluorescence, relative to Rose Bengal: at the top concentration
# Excerpt: U.S. Tox21 Program National Center for Advancing Translational Sciences [NCATS] NIH Chemical Genomics Center [NCGC] U.S. Environmental Protection Agency [EPA] National Institutes of Environmental Health Sciences [NIEHS] National Toxicology Program [NTP] U.S. Food and Drug Administration [FDA] Tox21 Assay Overview: Compound auto fluorescence often interferes with screening of the compound library against various biological targets and signaling pathways. Some of these compounds may have fluorophoric properties. Such properties may interfere with the assay outputs resulting in false positives and/or negatives. To decrease such complications and ensure the compound activities are relevant in terms of biological response, the Tox21 10K compound library was screened for auto fluorescence. From the fluorophores used as reporter signals in our screening assays, the auto fluorescence equivalencies of compounds against three fluorophores have been evaluated: Triamterene, Fluorescein and Rose Bengal sodium for blue, green and red fluorescence, respectively. The fluorescence intensities were measured using Excitation/Emission wavelengths at 405/460nm, 485/535nm and 540/590nm for blue, green and red labels, respectively. This assay includes the red fluorescence data.
# Tox21 Assay Protocol Summary: 2,000 HepG2 cells in 5 uL of culture medium (MEM containing 10% FBS) per well were dispensed into black wall/clear bottom 1536-well plates using a Multidrop Combi Dispenser (ThermoFisher Scientific, Waltham, MA). The assay plates were incubated overnight at 37 C to allow cell attachment to the well bottom, followed by the transfer of 23 nL compound or DMSO vehicle by a pintool work station (Kalypsys , San Diego, CA). After the assay plates were incubated for 1 hr at 37 C and 5% CO2, fluorescence intensities in the assay plates were measured by an Envision (PerkinElmer, Shelton, CT) plate reader using three labels for measuring blue, green and red fluorescence at […] 460, 535 and 590 nm respectively.
# % is scaled to controls: 0 for no effect and ±100 for the full control effect.
SMILES,"fluorescence, relative to Rose Bengal",Potency
O=C(OCCCCCCOC(=O)c1ccccc1)c1ccccc1,-0.0048% (inactive),
CCCCCCCCCCCCCCOS(=O)(=O)O,-0.0092% (inactive),
CCCCCCc1ccc(-c2ccc(C#N)cc2)cc1,0.0147% (inactive),
CCOC(=O)NCCOc1ccc(Oc2ccccc2)cc1,0.363% (inactive),
CCOC(=O)Cc1cccc2ccccc12,-0.115% (inactive),
Clc1ccc(Cn2c(CN3CCCC3)nc3ccccc32)cc1,-0.15% [at 18.6 µM] (inactive),
O=C1[C@H]2CCCC[C@H]2C(=O)N1CCCCN1CCN(c2nsc3ccccc23)CC1,-0.623% [at 46 µM] (inactive),
CC/C=C\CCOC(=O)CC,-0.006% (inactive),
CCC(=O)O[C@]1(C(=O)CCl)[C@@H](C)C[C@H]2[C@@H]3CCC4=CC(=O)C=C[C@]4(C)[C@@]3(F)[C@@H](O)C[C@@]21C,0.0905% [at 46 µM] (inactive),
CC(C)CC(=O)C1C(=O)c2ccccc2C1=O,-0.112% (inactive),
C#CCN(C)CCCOc1ccc(Cl)cc1Cl,0.11% [at 46 µM] (inactive),
CCCCCCCCCCCC(=O)OC[C@@H](O)[C@H]1OC[C@H](OCCO)[C@H]1OCCO,0.0374% (inactive),
C=C(C)C(=O)OCCO,0.0102% [at 95.7 µM] (inactive),
Cc1cc(N)c2cc(NC(=O)Nc3ccc4nc(C)cc(N)c4c3)ccc2n1,0.574% [at 46 µM] (inactive),
C=C1[C@H]2CC[C@@H]3[C@H]2C(C)(C)CCC[C@]13C,-0.297% (inactive),
CC(CSC(=O)c1ccccc1)C(=O)N1C[C@@H](Sc2ccccc2)C[C@H]1C(=O)O (stereo not given in full),0.27% [at 46 µM] (inactive),
CNC(=O)CN(CCN(CCN(CC(=O)[O-])CC(=O)NC)CC(=O)[O-])CC(=O)[O-].O.[Gd+3],,inactive
O=CC1CC=CCC1 (stereo not given),0.0063% (inactive),
CCCCCCCCCc1ccc(OCCOCCO)cc1,,inactive
CCCCCCCCCCO[C@@H]1O[C@H](CO)[C@@H](O)[C@H](O)[C@H]1O,0.0107% (inactive),

SMILES,"fluorescence, relative to Rose Bengal",Potency
CCc1cc(C2=C(C(=O)O)N(c3ccccc3C(F)(F)F)S(=O)(=O)c3ccccc32)cc2c1OCO2,-0.177% (inactive),
COc1cc(Cl)ccc1Oc1ccc(Cl)cc1Cl,-0.0724% (inactive),
COc1ccnc(CS(=O)c2nc3ccc(OC(F)F)cc3[nH]2)c1OC (stereo not given),0.162% [at 46 µM] (inactive),
Nc1cccc([N+](=O)[O-])c1,0.0593% (inactive),
CCCCCCCCCCCCN1CCCCCC1=O,-0.522% (inactive),
CCCCCCCCCCCCCCCCCCOS(=O)(=O)O,-0.0857% (inactive),
COc1ccc(C(=O)Nc2nc3ccccc3c(NCc3ccccc3)c2C#N)cc1,-0.012% (inactive),
CCCCCCCCO[C@@H]1O[C@H](CO)[C@@H](O)[C@H](O)[C@H]1O,-0.192% (inactive),
CN(C)C(=O)NC1(c2ccccc2)CCN(CC[C@@]2(c3ccc(F)c(F)c3)CN(C(=O)c3ccccc3)CCO2)CC1,-0.261% (inactive),
CCOc1ccc(O)cc1,0.0219% (inactive),
COc1cccc(N(C)C(=S)Oc2ccc3c(c2)CCCC3)n1,-0.0188% [at 46 µM] (inactive),
COc1cc2c(cc1OC)C(C(C(=O)N(CCc1ccc(OC)c(OC)c1OC)CCc1ccc(OC)c(OC)c1OC)c1ccccc1)=NCC2 (stereo not given),-0.16% [at 46 µM] (inactive),
C/C=C/C=C/CO,0.186% (inactive),
O=C1CCCCCCCCCCCC(=O)OCCO1,-0.0989% (inactive),
C=C1C(=C/C=C2\CCC[C@]3(C)[C@@H]([C@H](C)/C=C/[C@@H](O)C4CC4)CC[C@@H]23)C[C@@H](O)C[C@@H]1O,0.127% [at 46 µM] (inactive),
COC(C)OC,0.0691% (inactive),
CCCCC(CC)COC(=O)CCCCCCCCC(=O)OCC(CC)CCCC (stereo not given),0.0101% (inactive),
O=[N+]([O-])c1cccc(S(=O)(=O)O)c1,-0.0572% [at 95.7 µM] (inactive),
NCc1ccccc1Sc1ccccc1CO,-0.0165% [at 46 µM] (inactive),
Nc1cccc(S(=O)(=O)c2cccc(N)c2)c1,0.216% (inactive),
